According to PubChem BioAssay (NCI):
The panel holds about 83,000 compounds, 20% with a hit somewhere; the sample as a whole holds those more often.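 Step 1: grow cells in 96-well plates. Step 2: add test compound at a single concentration. Step 3: incubate 48 h. Step 4: record percent growth.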 A number with no mark means an inactive call. Activity calls are given as the source filed them. The calls were made as follows: active = growth percent below 10; inactive = the rest.

What was measured:
Experiment in all cases: NCI-60 one-dose screen, 48 h (100 = growth as untreated, 0 = no growth, -100 = all killed)
Conditions in all cases: 10 µM unless noted
[1] = system: SK-MEL-2 melanoma
[2] = system: EKVX NSCLC
[3] = system: SN12C renal
[4] = system: UO-31 renal
[5] = system: TK-10 renal
[6] = system: ACHN renal
[7] = system: CAKI-1 renal
[8] = system: A498 renal
[9] = system: CCRF-CEM leukemia
[10] = system: MOLT-4 leukemia

Structure (SMILES) | growth [1] | growth [2] | growth [3] | growth [4] | growth [5] | growth [6] | growth [7] | growth [8] | growth [9] | growth [10]
Cc1cc(Cl)ccc1NC(=O)c1cc2ccccc2cc1O | -2.55% (active) | 44.2% | 3.74% (active) | -2.52% (active) | -0.787% (active) | 8.67% (active) | -5.76% (active) | -12.8% (active) | 8.07% (active) | 17.7%
Clc1ccc2c(c1)N(c1ncnc3ccc(-c4cnc5[nH]ncc5c4)cc13)CC2 | 48.3% | 16.8% | 19.5% | 4.18% (active) | 13.9% | 13% | 11% | -45.2% (active) | 31.9% | 3.68% (active)
CN([O-])c1nc(N(C)[O-])nc(N2CCOCC2)n1.CN([O-])c1nc(N(C)[OH2+])nc(N2CCOCC2)n1.[Fe+3] | 84.9% [100 µM] | 14.5% [100 µM] | 99.9% [100 µM] | 72.3% [100 µM] | 110% [100 µM] | 82.8% [100 µM] | 85.8% [100 µM] | 109% [100 µM] | 11.7% [100 µM] | 30.3% [100 µM]
Cc1cc(N)c2cc(NC(=O)/C=C\c3ccccc3Cl)ccc2n1 | -72.5% (active) | -71.8% (active) | -81.7% (active) | -72.1% (active) | -90% (active) | -85% (active) | -76% (active) | -88.3% (active) | -74.2% (active) | -53.2% (active)
CCOC(=O)c1cn2ncnc(Oc3ccc(NC(=O)NC4CCCCC4)c(Cl)c3)c2c1C | 103% | 74.3% | 72.8% | 79% | 111% | 61.5% | 85% | 76.5% | 69.8% | 75.1%
CC(=O)c1cc(O)c2ccccc2c1O | 103% | 78.9% | 105% | 67% | 148% | 85.1% | 85.7% | 133% | -10.5% (active) | 107%
COC(=O)/C=C1/SC(=Nc2ccc(C)cc2)N(CCc2c[nH]c3ccc(O)cc23)C1=O | 35.4% | 49.6% | 45.4% | 46.8% | 94.6% | 57.4% | 69.9% | 67.1% | 1.81% (active) | -8.16% (active)
COc1ccc(N2CCC(=O)NC2=S)cc1 | 102% | 102% | 98.3% | 86.5% | 100% | 104% | 95.4% | 108% | 111% | 105%
CC1(C)CC[C@]2(c3nnc(-c4ccncc4)o3)CC[C@H]3C(=CC[C@H]4[C@@]3(C)CC[C@H]3C(C)(C)C(=O)CC[C@]43C)[C@@H]2C1 | 97% | 80.1% | 75.2% | 51% | 97.5% | 71.3% | 58.1% | 31.6% | 52.5% | 38.7%
C/C(Nc1ccc(Cl)c(Cl)c1)=C1\CCOC1=O | 97% | 77.4% | 88.9% | 84.3% | 104% | 79.7% | 57.7% | 93.5% | 81.5% | 80.9%
CCN1C(=O)N(CC)C2C1NN=c1s/c(=C\c3ccc(Cl)cc3Cl)c(=O)n12 (stereo not given) | 45.7% | 50.1% | 21.5% | 35.9% | 67.7% | 26.7% | 21.1% | 16.9% | 9.4% (active) | 12.9%
N#Cc1c(NC(=O)c2ccccc2)sc2c1CCC(=O)C2 | 13.6% | 21.7% | 11.6% | -16.4% (active) | 39.5% | 5.88% (active) | -27.3% (active) | 78.3% | 7.52% (active) | 8.12% (active)
